Laboratory results as given in PubChem BioAssay (NCI).
The panel holds about 79,000 compounds, 15% with a hit somewhere; the sample as a whole holds those more often. Cut-off read from the data, not from the text of the source: active = growth inhibition above about 70%; inactive = the rest. Where a SMILES comes first, the peptide text is derived from it. Bridges are numbered along the chain shown (N, C = ends). Roman numbers before positions name the chains, in order.

Legend:
[1] = NCI Yeast Anticancer Drug Screen. Data for the mec2-1 strain (AID 157); conditions: S. cerevisiae mec2-1 strain, at 50.0 µM, hits give high values
Procedure, shortened: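 Readout is yeast growth inhibition, normalised to vehicle-treated controls, in the mec2-1 strain exposed to compound.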

[2] = NCI Yeast Anticancer Drug Screen. Data for the sgs1 mgt1 strain (AID 161);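 note: 0% = growth of cultures given vehicle only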; conditions: S. cerevisiae sgs1 mgt1 strain, at 50.0 µM, hits give high values
Procedure, shortened: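 Compounds are added to genetically altered yeast, and growth is compared with cultures given vehicle alone to give percent inhibition.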

[3] = NCI Yeast Anticancer Drug Screen. Data for the cln2 rad14 strain (AID 165);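 note: 0% = growth equal to vehicle treated cultures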; conditions: S. cerevisiae cln2 rad14 strain, at 50.0 µM, hits give high values
Procedure, shortened: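 Relative to vehicle controls, growth inhibition of compound-treated cln2 rad14 yeast was recorded.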

[4] = NCI Yeast Anticancer Drug Screen. Data for the bub3 strain (AID 167); conditions: S. cerevisiae bub3 mutant strain, at 50.0 µM, hits give high values
Procedure, shortened: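 Steps: expose the mutant yeast strain to compound; grow alongside vehicle-treated cultures; measure growth; express inhibition against the vehicle cultures.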

[5] = NCI Yeast Anticancer Drug Screen. Data for the mlh1 rad18 strain (AID 175); conditions: S. cerevisiae mlh1 rad18 strain growth inhibition; at 50.0 µM; hits give high values
Procedure, shortened: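 Test agents were incubated with a yeast strain of defined genotype (DNA damage repair defect). Inhibition of growth was derived by comparison with vehicle-exposed cultures.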

Measured: growth inhibition

CC1=CC=CC(C)(C)C(=O)C1=O
inactive: [1] -13.2% | [2] -12.8% | [3] -18.9% | [4] -21.5% | [5] -15.4%

COc1ccc(CN=CN/C(C#N)=C(\N)C#N)cc1OC
inactive: [1] -49.8% | [2] -28.6% | [3] 6.55% | [4] 4.35% | [5] -23.6%

Nc1cc(NC(=O)CO)cc(C(=O)O)c1
inactive: [1] -1.15% | [2] -1% | [3] -0.4% | [4] 4.05% | [5] 7.1%

CCN(CC)C(CC(=O)c1ccccc1)C(=O)c1ccccc1 (centres undefined)
inactive: [1] 16.5% | [2] 13.2% | [3] -10% | [4] 13.3% | [5] 49.6%

CC1=NC(C(N)=O)C(=O)N1 (centres undefined)
inactive: [1] -23.4% | [2] -15.3% | [3] -30.4% | [4] -8.8% | [5] -0.65%

O=C(O)c1nn(-c2ccccc2)c2c1CSc1ccccc1-2
inactive: [1] 34.2% | [2] 25.6% | [3] 27.2% | [4] 16.9% | [5] 13.2%

C=C(C)C(=O)NC(Cc1cnc[nH]1)C(=O)O (centres undefined)
inactive: [1] 0.5% | [2] 16.1% | [3] 1.15% | [4] 15.2% | [5] 0.55%

COc1ccccc1/C=N/Nc1ccc([N+](=O)[O-])cc1[N+](=O)[O-]
inactive: [1] 5.15% | [2] 3.35% | [3] -16.6% | [4] 16.8% | [5] 18.8%

CCN1C(=O)C(=O)C(CC)(CC)C1=O
inactive: [1] -1.75% | [2] -7% | [3] -8.25% | [4] 0.85% | [5] -13.6%

O=S(=O)(Oc1ccc(Cl)cc1)c1ccc(Br)cc1
inactive: [1] 32.7% | [2] 47.1% | [3] 8.8% | [4] 39.4% | [5] 25.3%

N#CCCOC1C(OCCC#N)C(OCCC#N)C(OCCC#N)C(OCCC#N)C1OCCC#N (centres undefined)
inactive: [1] -23.1% | [2] 8% | [3] 17.7% | [4] 28.2% | [5] 16.1%

COC(=O)c1cc(C(=O)OC)c(C/C(=N/NC(N)=S)C(=O)Nc2ccc(Cl)c(Cl)c2)nc1C/C(=N/NC(N)=S)C(=O)Nc1ccc(Cl)c(Cl)c1
inactive: [1] 14.9% | [2] 7.1% | [3] 34.2% | [4] 32.7% | [5] 44%

CNC(=O)OCc1c(COC(=O)NC)c(-c2ccc(SC)cc2)n(C)c1C
inactive: [1] 8.4% | [2] 47.4% | [3] 0.1% | [4] 2.6% | [5] 49.7%

Cc1cn(C2CC3[O][Sn]([c]4ccccc4)([c]4ccccc4)[O]CC3O2)c(=O)[nH]c1=O (centres undefined)
inactive: [1] 35.8% | [2] 16.6% | [3] 7.6% | [4] 13.2% | [5] 47%

CCN(CC)CCOC(=O)c1c(C)cc(C)cc1C
inactive: [1] -9.4% | [2] 4.9% | [3] -41.5% | [4] -15.6% | [5] -7.9%

CCC(C)(N)C(=O)O (centres undefined)
inactive: [1] 13.3% | [2] 5.1% | [3] 2.6% | [4] 18.2% | [5] 4.05%

O=C1CN(c2ccccc2)CC(=O)N2Cc3ccccc3CN12
inactive: [1] 1.2% | [2] 9.8% | [3] 17.1% | [4] 16.7% | [5] 14.7%

N#Cc1ccc(/C=C/C(=O)c2ccccc2)cc1
inactive: [1] -20.1% | [2] 5.8% | [3] 6.8% | [4] 13.9% | [5] 9.05%

Cc1nc2ccccc2[nH]1
inactive: [1] -31.1% | [2] -4% | [3] 5.85% | [4] 3.45% | [5] 8.8%

COc1cccc(/C=N\c2nc(-c3ccccc3Cl)cs2)c1O
inactive: [1] 5.15% | [2] 32.4% | [3] 21.9% | [4] 39.6% | [5] 27.4%

CC(C)CC(NC(=O)C(N)CSSCC(N)C(=O)NC(CC(C)C)C(=O)O)C(=O)O (stereo not drawn) (I: H-Cys-Leu-OH / II: H-Cys-Leu-OH; disulfide I:1-II:1; configuration not given here)
inactive: [1] -6.85% | [2] -9.8% | [3] -23.1% | [4] -1.25% | [5] -6.9%

CCN(CC)Cc1cc2[nH]c3c4ccc(Cl)cc4ncc3c2cc1OC
inactive: [1] 11.8% | [2] -6.15% | [3] -2.65% | [4] -45.5% | [5] -42.6%

O=C1C(c2ccccc2)=[N+]([O-])c2cc([N+](=O)[O-])ccc21
inactive: [1] 5.65% | [2] 13.8% | [3] 23.2% | [4] 14.8% | [5] 36%

Cc1cc(C)c2[nH]c(=O)c(C)c(C)c2c1Br
inactive: [1] 5.55% | [2] -7.2% | [3] -16.6% | [4] -1.3% | [5] -0.25%

O=C(O)c1ccc2ncc(-c3ccccc3)nc2c1
inactive: [1] 11.7% | [2] 2.35% | [3] -31.1% | [4] -7.4% | [5] 16.4%

CN(C)CC(CN(C)C)C(=O)O
inactive: [1] 2.75% | [2] -13.3% | [3] 22% | [4] -6.25% | [5] -15.7%

CC(=O)Nc1ccc(OC(C)=O)cc1
inactive: [1] -0.85% | [2] 3.55% | [3] 20.5% | [4] 2.7% | [5] 24.4%

CC1(C)OC2COC(c3[nH]nc(C(N)=O)c3C(=O)N=[N+]=[N-])C2O1 (centres undefined)
inactive: [1] -1.35% | [2] -12.1% | [3] 4.35% | [4] 7.85% | [5] -9.95%

CCC(=O)OCCSCCOC(=O)CC
inactive: [1] 5.65% | [2] -6.4% | [3] -10.3% | [4] -4.4% | [5] -15.8%

O=C(O)CCc1coc2ccc(O)cc12
inactive: [1] 10.1% | [2] 8.4% | [3] -20.6% | [4] -6.1% | [5] 14.2%

Nc1ccc(S(=O)(=O)N/N=C/c2ccco2)cc1
inactive: [1] -25.1% | [2] 2.8% | [3] 1.6% | [4] -50.5% | [5] -15.1%

O=C(CBr)Nc1ccccc1[N+](=O)[O-]
inactive: [1] -1.35% | [2] 5.8% | [3] 0.4% | [4] 6.05% | [5] -5.4%

CCCCOCCOCCOC(=O)C(C)O (centres undefined)
inactive: [1] -4.7% | [2] -3.95% | [4] -7.25% | [5] -14%

O=C(c1ccccc1)c1ccccc1-c1nc2ccccc2c(=O)o1
inactive: [1] -6.65% | [2] 1.65% | [3] 29.9% | [4] 30.8% | [5] -0.8%

CSC(=S)Nc1nc2ccc(Cl)cc2s1
inactive: [1] 6.75% | [2] 15.3% | [3] 3.15% | [4] 17.7% | [5] 3.2%

COc1ccc(S(=O)(=O)Oc2ccc(Cl)cc2)cc1
inactive: [1] 11.6% | [2] 18.1% | [3] -234% | [4] 42.5% | [5] 9.05%

C/C=C/C(=O)OCCCCCCCCCCCC
inactive: [1] -39% | [2] -18.8% | [3] -16.8% | [4] -15.6% | [5] -39.8%
